Only some compounds are listed: those with a hit (about 3.6% of all), similar ones and a draw of the others.
DUSP3 inh – DUSP3 (human) phosphatase inhibition; inhibition, % at 13.3 µM; recombinant VHR phosphatase, pNPP absorbance; P51452; 290,000 compounds, 0.52% hits; AID 1654; in the data active = inhibition above about 50%
Target sequence (P51452 whole entry, looked up): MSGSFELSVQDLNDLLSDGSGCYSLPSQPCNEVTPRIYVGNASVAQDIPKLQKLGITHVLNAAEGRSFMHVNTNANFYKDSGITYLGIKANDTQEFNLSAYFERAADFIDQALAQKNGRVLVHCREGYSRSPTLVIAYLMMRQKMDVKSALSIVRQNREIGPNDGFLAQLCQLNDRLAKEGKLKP
Mtb betalactam – beta-lactam sensitization of Mtb H37Rv; inhibition, % at 25 µM; 330,000 compounds, 0.27% hits; M. tuberculosis H37Rv growth with meropenem, percent inhibition; AID 434955; call rule not given here;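 note: growth measured after seven days incubation then overnight dye step; 0% = bacteria only wells and 100% = bacteria with antibiotic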
GDH-TPI counter-1 – inhibits GDH-TPI coupling enzymes, artifact for Mtb FBA screen; inhibition, % at 4.8 µM; GDH-TPI coupled enzyme counterscreen, NADH absorbance; 360,000 compounds, 1.2% hits; AID 588335; in the data active = inhibition above about 30%;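 note: 0% = DMSO wells and 100% = wells lacking the enzyme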
FBA Mtb inh – inhibits M. tuberculosis FBA enzyme. 360,000 compounds, 2.3% hits. inhibition, % at 1 µM. P9WQA3. AID 588726. purified M. tuberculosis FBA, fluorescence read-out;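 note: 0% = vehicle and 100% = reference inhibitor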
Target sequence (P9WQA3 whole entry, looked up): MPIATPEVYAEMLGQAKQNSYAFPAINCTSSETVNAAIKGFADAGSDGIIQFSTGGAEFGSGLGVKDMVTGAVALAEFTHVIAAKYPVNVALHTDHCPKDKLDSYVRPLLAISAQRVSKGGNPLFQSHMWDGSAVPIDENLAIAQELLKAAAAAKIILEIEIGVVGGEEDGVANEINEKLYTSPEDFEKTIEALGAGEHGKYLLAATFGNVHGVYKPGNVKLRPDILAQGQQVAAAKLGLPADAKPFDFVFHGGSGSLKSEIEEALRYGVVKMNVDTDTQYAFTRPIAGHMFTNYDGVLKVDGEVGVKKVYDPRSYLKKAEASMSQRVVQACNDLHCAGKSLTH
Mtb hypoxia inh – inhibitors of hypoxia-regulated fluorescent reporter in Mycobacterium tuberculosis; M. tuberculosis hypoxia-regulated fluorescent reporter, fluorescence; fluorescence inhibition, % (no concentration beside the values); 300,000 compounds, 0.1% hits; AID 1159583; in the data active = fluorescence inhibition mostly above about 23%, no sharp cut-off; inactive = mostly below about 17%
Mtb FBA confirm – confirmation of M. tuberculosis fructose-bisphosphate aldolase inhibitors. shares compounds with FBA Mtb inh. purified M. tuberculosis FBA, fluorescence read-out. inhibition, % at 1 µM. 5,600 compounds, 78% hits;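 note: 0% = vehicle wells and 100% = reference inhibitor wells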
GDH-TPI counter-2 – counter-screen for M. tuberculosis FBA inhibitors: GDH-TPI coupled enzyme inhibition; shares compounds with FBA Mtb inh; GDH-TPI coupled enzyme counterscreen, fluorescence; inhibition, % at 1 µM; 5,600 compounds, 81% hits; in the data active = inhibition above about 10%
GDH-TPI DR – inhibits GDH-TPI coupling enzymes in dose response; 170 compounds, 79% hits; shares compounds with FBA Mtb inh; GDH-TPI coupled enzyme assay, fluorescence, artifact counterscreen; IC50, µM; call rule not given here
An asterisk follows results filed as active; . = not tested or not shown; + = active, no number. Cut-off read from the data, not from the text of the source, unless noted: active = inhibition above about 27%; inactive = the rest.

SMILES	DUSP3 inh	Mtb betalactam	GDH-TPI counter-1	FBA Mtb inh	Mtb hypoxia inh	Mtb FBA confirm	GDH-TPI counter-2	others
O=C(O)CCC(=O)NN1C(=O)c2ccccc2NC1c1ccc(F)cc1 (stereo not given)	0.9	-4.8	2.5	40.0*	6.7	126.6*	95.1*
COc1ccc(Cn2c(O)c(/C=N/NC(=O)c3ccccc3O)c(=O)[nH]c2=O)cc1	29.8	2.6	26.6	9.7	-9.5	.	.
O=c1c2c(nc3c(-c4ccccc4)c[nH]n13)CCC2	19.2	95.5	9.9	42.6*	13.1	59.0*	37.8*
CCC(C)NC(=O)c1ccc2c(c1)N(Cc1ccccc1)C(=O)CS2 (stereo not given)	38.3	2.9	4.4	96.6*	-1.9	68.3*	78.1*
COc1ccc2[nH]c3c(N4CCc5ccccc5C4)ncnc3c2c1	-7.7	89.2	5.4	40.1*	-3.7	1.0	1.2
COc1ccc(C=NNC(=O)Cn2cnc3c2c(=O)n(C)c(=O)n3C)c(OC)c1OC	.	.	.	.	-5.3	.	.
Cc1cc(C)c2oc(-c3cccc(N)c3)nc2c1	36.0	9.7	9.6	51.8*	11.8	18.8	7.2	GDH-TPI DR=0.879*
COc1ccc(-c2ccc3ccccc3n2)cc1	25.7	-2.5	25.6	82.8*	3.5	179.8*	138.9*
O=C1C2CC3CCC2(O3)C2OCCCN12 (stereo not given)	.	.	.	.	13.1	.	.
N#Cc1nc(-c2ccc(F)cc2)oc1NCc1ccccc1	12.4	-4.7	0.9	80.8*	11.0	165.2*	120.4*
Cc1ccc(C2N=C(N)Nc3nc4ccccc4n32)cc1 (stereo not given)	-1.1	-2.8	-1.3	1.8	12.9	.	.
CC(=O)NC(=O)c1ccc(-c2ccc(Cl)cc2)o1	1.3	95.9	20.8	78.0*	2.6	46.1*	56.0*
COCCN1C(=O)NC(c2ccccc2)C(C(C)=O)=C1C (stereo not given)	.	.	.	.	11.0	.	.
COCCNC(=O)/C(C#N)=C/c1c(N2CCN(C)CC2)nc2c(C)cccn2c1=O	.	3.2	16.4	80.8*	4.9	96.0*	84.3*
COc1ccc(C2CC(=O)C=C(c3ccc(CNC(=O)OC(C)(C)C)cc3)C2)cc1 (stereo not given)	.	.	.	.	10.3	.	.
CCCN(CCC)CCCNC(=O)c1cn(CCOC)c(=O)c2c1c1ccccc1n2C	3.6	.	20.1	32.3*	9.9	118.4*	89.9*
Nc1c(C(=O)Nc2ccccc2)c2nc3ccccc3nc2n1CCCN1CCOCC1	8.7	100.1	11.7	5.4	15.1	.	.
CCCCNc1c(-c2ccc(SC(C)CC)c(OC)c2)nc2ccc(C)cn12 (stereo not given)	.	99.6	13.8	47.6*	5.6	35.3*	26.6*
O=C(Cc1csc(N2CCOCC2)n1)NN=Cc1ccc(Cl)cc1Cl	.	.	.	.	4.5	.	.
COC(=O)C1=C(c2cccc(C#N)c2)CC2CCC1N2C(=O)NC1CCCCC1 (stereo not given)	.	.	.	.	4.3	.	.
COCCNC(=O)[C@@]1(C)C=CC(Cc2ccccc2)N1C(=O)c1ccccc1 (stereo not given in full)	.	.	.	.	-8.3	.	.
CCOc1ccc(/C=N/n2cc(-c3ccccc3)[nH]c2=S)cc1	5.3	58.2	29.3	66.5*	.	89.5*	80.1*
CCCCc1c(C)c2ccc(OCC(C)=O)cc2oc1=O	-19.4	62.3	3.4	72.4*	.	2.7	6.3
CCN(Cc1ccccc1)c1ccc(C=NN2CCOCC2)cc1	.	.	.	.	12.1	.	.
CC(CC(=O)Nc1ccccn1)=NNC(=O)Cc1cccc2ccccc12	.	.	.	.	14.1	.	.
SMILES	DUSP3 inh	Mtb betalactam	GDH-TPI counter-1	FBA Mtb inh	Mtb hypoxia inh	Mtb FBA confirm	GDH-TPI counter-2	others
O=C(CS(=O)(=O)c1ccccc1)Nc1nc(-c2ccc(F)cc2)cs1	22.7	11.0	3.9	1.5	5.1	.	.
COc1ccc(-c2cc(=O)oc3c(C)c(OCC(=O)N[C@@H](Cc4ccc(O)cc4)C(=O)O)ccc23)cc1	24.7	1.6	20.6	1.1	.	.	.
COc1ccc(C2CC(=O)C=C(c3cccc(Br)c3)C2)cc1OC (stereo not given)	.	.	.	.	2.2	.	.
COCCn1cc(C(=O)NCc2ccco2)c2c3ccccc3n(C)c2c1=O	-14.4	-0.7	14.2	90.9*	9.6	+	+
Cc1nc2oc3c(NCc4ccccn4)ncnc3c2c2c1COC(C)(C)C2	26.3	0.7	9.1	93.6*	5.1	86.2*	74.3*
Cc1ccc(-c2cc[n+](Cc3ccccc3)cc2)cc1	22.2	-9.8	10.5	66.6*	0.9	+	+
CC(C)CNC(=O)COC(=O)c1ccc(F)cc1Cl	38.6	17.5	-0.3	-3.8	23.5	.	.
Nc1cc(-c2nc3ncccc3o2)ccc1Cl	-7.5	-9.8	23.1	37.7*	9.0	86.5*	70.6*
O=C(NC(Cc1ccccc1)C(=O)O)C(=Cc1ccccc1)NC(=O)c1cccc(Br)c1 (stereo not given)	.	.	.	.	1.7	.	.
COc1ccc(-n2c(N)c(C(=O)NCc3ccco3)c3nc4ccccc4nc32)c(OC)c1	6.1	-12.7	4.4	59.6*	7.5	-1.4	-5.0
Cn1nnc(NC(=S)NC(=O)c2ccc(-c3ccc(Br)cc3)o2)n1	12.5	96.7	26.2	2.1	-1.3	.	.
Cc1ccc(NC(=O)CN(C)CC(=O)Nc2ccccc2C(=O)Nc2ccccc2)cc1	17.4	2.1	0.3	73.0*	6.5	6.5	-3.8
N#C/C(=C\c1cccc(Cl)c1)c1n[nH]c(Cn2cncn2)n1	3.6	26.4	4.6	38.9*	.	56.7*	43.1*
CCN(CC)c1ccc(/C=N/NC(=O)CNC(=O)c2ccc3c(c2)OCCO3)cc1	35.8	5.3	41.6*	46.5*	.	53.5*	47.0*
COC(=O)c1cc2c(=O)n3cccc(C)c3nc2n(Cc2cccnc2)c1=N	26.7	.	.	.	.	.	.
Cc1ccc(Cn2cccc(-c3nc4ccccc4s3)c2=O)cc1	25.3	-15.0	18.3	54.5*	7.7	114.6*	107.0*
CC(=NNC(=S)Nc1cccc(C)c1)c1cccc([N+](=O)[O-])c1	.	.	.	.	-1.0	.	.
CCOC(=O)C1CCCN(c2ncnc3c2cnn3-c2ccc(OC)cc2)C1 (stereo not given)	2.9	99.4	0.6	3.0	4.1	.	.
CCC(C)C(CN)NCC1(c2ccccc2)CC1 (stereo not given)	.	.	.	.	16.1	.	.
CC(=O)c1ccc(-c2ccc(C(=O)N3CCN(c4ccc(F)cc4)CC3)o2)cc1	38.6	3.6	22.4	2.2	0.0	.	.
COc1ccc(N=Cc2c(O)n(C)c(=O)n(C)c2=O)cc1	7.2	83.8	26.2	1.4	-1.5	.	.
CC(C)C[C@@]12C(=O)N(c3cccc(Br)c3)C(=O)N1C(c1ccc(Cl)cc1)C1C(=O)N(C3CCCCC3)C(=O)C12 (stereo not given in full)	.	.	.	.	-6.8	.	.
CC1(C)CC(=O)c2cc(OCC(=O)N3CCOCC3)ccc2O1	-14.7	-6.3	14.9	48.4*	-0.2	+	+
CC1CN(C(C)CO)C(=O)c2cc(NS(=O)(=O)c3ccc(F)cc3)ccc2OC1CN(C)C(=O)NC1CCCCC1 (stereo not given)	.	.	.	.	-3.0	.	.

Screening results from PubChem.
